Experiment [1] can be described thus: compounds binding Alexa647 anti-His antibody – biochemical, small-molecule microarray, 635 nm fluorescence, artefact control for SMM control protein annotation, primary screen (AID 1128).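 Note: score merges feature fluorescence with signal-to-noise for each printed compound spot.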 The note with it: higher = more signal.
In experiment [2] the test system is Human papillomavirus type 1a E7 protein (residues 1-88). Nature of the experiment: HPV1a E7 small-molecule binders, primary screen, biochemical, small-molecule microarray, residues 1-88, 635 nm (AID 1129). The following applies: small-molecule microarray binding, fluorescence 635 nm; higher = more signal.
Experiment [3] deals with Focal adhesion kinase 1 (Homo sapiens) (UniProt Q05397). Nature of the experiment: PTK2 protein binding on printed compound slides – biochemical, small-molecule microarray, 635/667 nm fluorescence, BSA, DTT, primary screen (AID 1130).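 Note: composite of spot emission at 667 nm and signal to noise over triplicate slides.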 The following applies: 635 nm fluorescence, higher = more signal.
Chain of Focal adhesion kinase 1 (Homo sapiens) (Q05397 whole entry, looked up): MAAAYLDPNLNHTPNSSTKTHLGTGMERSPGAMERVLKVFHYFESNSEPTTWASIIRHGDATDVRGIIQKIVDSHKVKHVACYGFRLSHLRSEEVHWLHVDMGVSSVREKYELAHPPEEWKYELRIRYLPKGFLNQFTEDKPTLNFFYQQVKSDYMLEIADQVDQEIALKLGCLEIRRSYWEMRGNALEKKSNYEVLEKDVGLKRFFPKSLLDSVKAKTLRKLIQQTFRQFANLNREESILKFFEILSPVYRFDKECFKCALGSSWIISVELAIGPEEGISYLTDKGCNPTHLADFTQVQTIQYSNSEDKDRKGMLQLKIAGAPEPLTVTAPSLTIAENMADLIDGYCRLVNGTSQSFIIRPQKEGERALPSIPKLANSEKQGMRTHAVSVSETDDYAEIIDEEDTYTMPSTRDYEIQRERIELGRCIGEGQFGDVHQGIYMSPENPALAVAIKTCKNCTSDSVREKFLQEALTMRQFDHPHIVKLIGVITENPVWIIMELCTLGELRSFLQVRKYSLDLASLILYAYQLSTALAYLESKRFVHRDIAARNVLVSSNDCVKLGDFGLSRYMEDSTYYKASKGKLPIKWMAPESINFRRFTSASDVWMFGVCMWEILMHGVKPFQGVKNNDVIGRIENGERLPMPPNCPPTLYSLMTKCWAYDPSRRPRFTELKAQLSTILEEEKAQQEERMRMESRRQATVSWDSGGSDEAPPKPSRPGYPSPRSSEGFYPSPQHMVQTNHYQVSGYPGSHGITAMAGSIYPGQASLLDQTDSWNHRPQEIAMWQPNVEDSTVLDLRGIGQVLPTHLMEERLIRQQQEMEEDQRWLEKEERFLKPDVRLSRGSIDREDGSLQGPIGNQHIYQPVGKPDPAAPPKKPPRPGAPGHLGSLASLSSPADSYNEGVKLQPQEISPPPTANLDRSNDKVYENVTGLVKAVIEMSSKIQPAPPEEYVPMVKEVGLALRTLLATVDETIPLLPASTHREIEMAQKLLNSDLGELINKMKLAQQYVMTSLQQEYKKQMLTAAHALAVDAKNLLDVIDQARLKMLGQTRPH
In experiment [4] the test system is Fibrinogen (Alexa647-labelled). Nature of the experiment: Alexa647-fibrinogen binding to printed small molecules – biochemical, small-molecule microarray, 635/667 nm fluorescence, artefact control for SMM control-protein annotation, profiling panel (AID 1131).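 Note: z-score merges 667 nm fluorescence with per-spot signal-to-noise over triplicate slides.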 The following applies: fibrinogen-A647 binding fluorescence, higher = more signal.
Experiment [5] has as its target Follistatin (Homo sapiens) (UniProt P19883). Nature of the experiment: FST protein binding to printed compounds – biochemical, small-molecule microarray, 635/667 nm fluorescence, primary screen (AID 1132). The note with it: 635 nm fluorescence, higher = more signal.
Experiment [6] deals with Fibroblast growth factor 2 (Homo sapiens) (UniProt P09038). Nature of the experiment: basic fibroblast growth factor binding to printed compounds – biochemical, small-molecule microarray, 635/667 nm fluorescence, primary screen (AID 1133). The note with it: FGF2, fluorescence 635/667, higher = more signal.
Chain of Fibroblast growth factor 2 (Homo sapiens) (P09038 whole entry, looked up): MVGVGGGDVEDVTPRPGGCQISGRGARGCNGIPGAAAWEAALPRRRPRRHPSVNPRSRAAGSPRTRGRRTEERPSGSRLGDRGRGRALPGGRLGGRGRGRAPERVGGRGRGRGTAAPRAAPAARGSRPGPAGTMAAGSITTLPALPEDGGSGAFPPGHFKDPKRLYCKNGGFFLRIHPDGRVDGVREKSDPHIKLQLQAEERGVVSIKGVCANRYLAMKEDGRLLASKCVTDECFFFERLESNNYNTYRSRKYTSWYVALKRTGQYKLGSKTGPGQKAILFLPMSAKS
A short description of experiment [7]: JC-1 mitochondrial potential readout, lung cancer cells – cell-based, A549, JC-1 fluorescence, basal, 24 h, 100 nL, profiling panel (AID 1138).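 Note: A549 lung adenocarcinoma cells under basal conditions with no added stimulus; test concentration not given here.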 The note with it: higher = more signal.
A further experiment relates to Lefty1. Nature of the experiment: Lefty1 protein binding to printed compounds – biochemical, small-molecule microarray, 635/667 nm fluorescence, primary screen (AID 1139). The following applies: fluorescence 635/667, higher = more signal.
Experiment [8] concerns wheat germ agglutinin (Triticum aestivum), Alexa647-labelled. The experiment can be described thus: Alexa647-WGA lectin binding to printed small molecules – biochemical, small-molecule microarray, 635/667 nm fluorescence, artefact control for SMM control-protein annotation, profiling panel (AID 1140).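 Note: score merges 667 nm feature emission with signal to noise over triplicate slides.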 The following applies: WGA-A647 binding, 635 nm fluorescence, higher = more signal.

Experiment [9] addresses Luciferin 4-monooxygenase (Photinus pyralis) (UniProt P08659). Nature of the experiment: inhibition of purified Photinus pyralis luciferase – biochemical, luminescence, purified enzyme, 2006 set, primary screen (AID 1141).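 Note: cell-free assay with purified firefly luciferase at 100 ng per well in PBS; test concentration not given here.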 The following applies: purified firefly luciferase, SteadyGlo luminescence, 30 min; higher = more signal, called active from +8 up or from −8 down.
For experiment [10], the system named is Wnt5a (protein binding on small-molecule microarray). Nature of the experiment: small molecules binding Wnt5a protein – biophysical, small-molecule microarray, 635/667 nm fluorescence, primary screen (AID 1142).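 Note: fluorescence read at 667 nm with signal to noise per printed feature.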 The note with it: 635 nm fluorescence, higher = more signal.
Experiment [11] in a line: ATP-based viability of Huh7 replicon cells – cell-based, CellTiter-Glo luminescence, basal, 48 h, cytotoxicity control for HCV replication inhibitor project, primary screen (AID 1143).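 Note: Huh7 hepatoma cells carrying a hepatitis C replication reporter with no stimulus; test concentration not given here.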 The following applies: higher = more signal, called active from +8 up or from −8 down.
Experiment [12] in a line: Pseudomonas biofilm growth suppression – PAO1 strain, BacTiter-Glo luminescence, LB-PBS, primary screen (AID 1144). The following applies: P. aeruginosa PAO1 biofilm, 12 h, higher = more signal.
Experiment [13] is described as follows: basal CRE-LacZ reporter activity in PC12 – cell-based, unstimulated, primary screen (AID 1145). The note with it: no forskolin, luminescence, 4.5 h, higher = more signal, called active from +8 up or from −8 down.
Experiment [14] can be described thus: forskolin-driven CRE-LacZ activity in PC12 – cell-based, CRE-LacZ reporter, forskolin-stimulated, primary screen (AID 1146).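 Note: PC12 cells with 6xCRE LacZ reporter stimulated by forskolin 10 µM; beta-galactosidase reporter signal reflecting CREB driven transcription.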 The note with it: luminescence, 4.5 h, higher = more signal, called active from +8 up or from −8 down.
Experiment [15] deals with Streptavidin (Streptomyces avidinii) (UniProt P22629). The experiment can be described thus: compounds binding control protein streptavidin – biophysical, small-molecule microarray, 635/667 nm fluorescence, artefact control for SMM compound annotation, primary screen (AID 1147).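 Note: signal reflects streptavidin binding to arrayed compounds as a control protein.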 The following applies: higher = more signal.
Chain of Streptavidin (Streptomyces avidinii) (P22629 whole entry, looked up): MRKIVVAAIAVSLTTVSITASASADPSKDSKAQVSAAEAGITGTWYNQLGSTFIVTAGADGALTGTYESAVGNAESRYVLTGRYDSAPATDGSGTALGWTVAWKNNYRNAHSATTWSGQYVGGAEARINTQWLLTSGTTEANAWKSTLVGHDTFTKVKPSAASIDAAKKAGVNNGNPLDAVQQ
A short description of experiment [16]: probe aInhba binding on compound microarray – biochemical, small-molecule microarray, 635/667 nm fluorescence, primary screen (AID 1148).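 Note: score merges 667nm spot fluorescence with signal-to-noise for antibody binding to printed compounds.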 The note with it: higher = more signal.
The target of experiment [17] is Torsin-1A (Homo sapiens) (UniProt O14656). Nature of the experiment: TOR1A wild-type binding on microarray – cell lysate, small-molecule microarray, lysate, 635/667 nm, primary screen (AID 1149). The following applies: COS7 hTOR1A-WT lysate, 635 nm fluorescence, higher = more signal.
Chain of Torsin-1A (Homo sapiens) (O14656 whole entry, looked up): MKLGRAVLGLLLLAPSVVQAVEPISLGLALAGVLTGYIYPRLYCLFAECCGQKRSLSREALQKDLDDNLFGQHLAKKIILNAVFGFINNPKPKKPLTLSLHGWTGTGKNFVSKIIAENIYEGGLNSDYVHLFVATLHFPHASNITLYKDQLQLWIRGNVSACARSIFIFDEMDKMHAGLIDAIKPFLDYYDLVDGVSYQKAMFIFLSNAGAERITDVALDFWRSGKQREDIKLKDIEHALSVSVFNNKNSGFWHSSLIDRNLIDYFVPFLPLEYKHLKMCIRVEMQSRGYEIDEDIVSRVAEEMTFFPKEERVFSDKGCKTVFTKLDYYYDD
For experiment [18] the target is unchanged. Nature of the experiment: torsin A mutant lysate binding on microarrays – cell lysate, small-molecule microarray, COS7 lysate, 635/667 nm fluorescence, primary screen (AID 1150).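 Note: score pools 667 nm emission and signal to noise measuring lysate protein binding.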 The following applies: COS7 hTOR1A mutant lysate, 635 nm fluorescence, higher = more signal.
The subject of experiment [19] is Sonic hedgehog protein (Shh). Nature of the experiment: Sonic hedgehog microarray binding compounds – biochemical, small-molecule microarray, 635/667 nm fluorescence, primary screen (AID 1151).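 Note: Shh protein binding to compounds spotted on small-molecule microarray slides; score combines spot fluorescence intensity with signal-to-noise across triplicate slides.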 The following applies: 635 nm fluorescence, higher = more signal.

Active and inactive are the calls of the source. Unless noted, the rule behind the calls is not given here.

Chain of Follistatin (Homo sapiens) (P19883 whole entry, looked up): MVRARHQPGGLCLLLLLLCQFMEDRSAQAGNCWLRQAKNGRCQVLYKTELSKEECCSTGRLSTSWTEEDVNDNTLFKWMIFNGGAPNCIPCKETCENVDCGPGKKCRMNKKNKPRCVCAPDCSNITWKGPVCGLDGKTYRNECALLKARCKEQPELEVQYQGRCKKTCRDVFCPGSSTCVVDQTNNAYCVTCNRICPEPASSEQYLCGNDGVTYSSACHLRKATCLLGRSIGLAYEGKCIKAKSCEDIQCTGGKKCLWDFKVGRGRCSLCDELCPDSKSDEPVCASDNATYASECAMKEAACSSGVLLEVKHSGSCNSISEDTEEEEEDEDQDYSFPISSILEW
Chain of Luciferin 4-monooxygenase (Photinus pyralis) (P08659 whole entry, looked up): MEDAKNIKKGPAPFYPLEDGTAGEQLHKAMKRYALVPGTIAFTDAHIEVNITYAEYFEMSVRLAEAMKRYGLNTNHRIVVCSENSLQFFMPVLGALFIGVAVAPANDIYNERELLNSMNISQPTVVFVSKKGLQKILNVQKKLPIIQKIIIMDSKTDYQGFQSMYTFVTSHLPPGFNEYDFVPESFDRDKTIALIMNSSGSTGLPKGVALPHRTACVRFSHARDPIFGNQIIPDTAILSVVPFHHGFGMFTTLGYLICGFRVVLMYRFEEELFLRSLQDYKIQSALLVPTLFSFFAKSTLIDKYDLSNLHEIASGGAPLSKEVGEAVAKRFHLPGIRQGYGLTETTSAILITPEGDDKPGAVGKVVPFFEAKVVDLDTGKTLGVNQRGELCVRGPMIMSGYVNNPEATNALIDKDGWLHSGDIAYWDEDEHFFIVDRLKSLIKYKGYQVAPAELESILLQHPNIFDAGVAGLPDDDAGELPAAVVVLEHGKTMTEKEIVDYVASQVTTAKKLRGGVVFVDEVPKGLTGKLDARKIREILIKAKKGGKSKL

In the case of `Cc1ccc(S[C@]2(C(=O)NCCN3CCOCC3)CC(=O)N(Cc3ccccc3)[C@@H]2c2ccc(CO)cc2I)cc1`, the composite z-score in experiment [1] is 1.75; in experiment [2], -0.104; in experiment [3], 0.217; in experiment [4] it was -1.42; in experiment [5], -0.422; in experiment [6], -1.2. For the same compound, the composite z-score was -1.08 in the experiment with Lefty1; -0.592 in [8]; 0.0376 in experiment [10]; -0.755 in experiment [15]; -0.0719 in experiment [16]; -1.46 with Torsin-1A (Homo sapiens) [17]. In addition, the composite z-score is 0.59 in the experiment with Torsin-1A (Homo sapiens) [18] and -0.685 in experiment [19]. Besides, the z-score in experiment [7] is 0.0777; in experiment [9] it was 0.4 (inactive); in experiment [11], -5.17 (inactive); in experiment [12] it was -0.779 (inactive); in [13] it was -0.114 (inactive); in experiment [14], 1.8 (inactive).
As for `CN(C)C(=O)[C@@]1(Cc2ccccc2)N=C(c2ccc(OCCCO)cc2)O[C@H]1c1ccccc1N=[N+]=[N-]`, the composite z-score was 2.01 in experiment [1]; 1.25 in experiment [2]; 0.978 in experiment [3]; 1.01 in experiment [4]; 1.34 in experiment [5]; 0.249 in experiment [6]. For the same compound, the composite z-score was found to be 0.623 in the experiment on Lefty1; 0.382 in [8]; 0.762 in experiment [10]; 1.5 in experiment [15]; 0.086 in [16]; 0.697 with Torsin-1A (Homo sapiens) [17]. The values for the composite z-score (with Torsin-1A (Homo sapiens) [18]; in experiment [19]) were 0.505 and -0.346, respectively. Further, the z-score in experiment [7] is -0.631; in [9], -6.45 (inactive); in [11], -4.47 (inactive); in experiment [12] it was -1.05 (inactive); in [13], 0.115 (inactive); in experiment [14], -2.09 (inactive).
Regarding `COc1cc2c(cc1OC)CN(C(=O)[C@H]1[C@@H]3C(=O)O[C@@H](c4ccccc4)[C@@H](c4ccccc4)N3[C@@H](c3ccc(O)cc3)[C@]13C(=O)Nc1ccc(C#CCNC(N)=O)cc13)CC2`, the composite z-score was -0.327 in [1]; -0.0403 in [2]; 0.0099 in experiment [3]; -0.231 in experiment [4]; 1.29 in experiment [5]; 0.967 in experiment [6]. Further, the composite z-score with Lefty1 was 0.669; in experiment [8], 0.344; in [10], 0.438; in experiment [15], -0.283; in experiment [16] it was 0.0357; in the experiment with Torsin-1A (Homo sapiens) [17] it was 0.437. In addition, the figures for the composite z-score (with Torsin-1A (Homo sapiens) [18]; in experiment [19]) were 0.0805 and 0.74, respectively. Further, the z-score is -0.73 in [7]; 0.8 (inactive) in experiment [9]; -0.431 (inactive) in [11]; -1.68 (inactive) in experiment [12]; -1.01 (inactive) in experiment [13]; -0.638 (inactive) in experiment [14].
Take `CC1CC/C=C\[C@H]2OC34C=CCN(c5ccc(Cl)cc5)C(=O)[C@H]3N(CCO)C(=O)[C@]4(C)C2C(=O)O1` (stereo not given in full): the composite z-score in experiment [1] is 3.56; in experiment [2] it was -0.0955; in [3] it was 1.67; in experiment [4], -1.84; in experiment [5] it was -0.338; in experiment [6], -0.492. Further, the composite z-score is -0.49 with Lefty1; 0.811 in experiment [8]; -0.642 in [10]; -0.561 in experiment [15]; -0.128 in experiment [16]; -0.433 with Torsin-1A (Homo sapiens) [17]. The composite z-score in the experiment with Torsin-1A (Homo sapiens) [18] is -1.01; in experiment [19], -0.317. In addition, the z-score in experiment [7] is -0.259; in experiment [9], 0.259 (inactive); in experiment [11] it was -0.901 (inactive); in experiment [12], 0.43 (inactive); in [13], 0.87 (inactive); in experiment [14], -0.217 (inactive).

Source of the values: PubChem BioAssay.
